Compound activity deposited in PubChem BioAssay by National Center for Advancing Translational Sciences (NCATS).
Rab9 prom act: activates the Rab9 promoter. Potency, µM (highest dose often 9.22 µM), most hits filed as activators. Huh7 Rab9 promoter-luciferase reporter, luminescence, 24 h. 2.8% of 320,000 active; also: nearly all actives have a fitted effect of over 60% in size
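Rab9 promoter-driven luciferase in stably transfected Huh7 cells; 1500 cells/well rested 2 h, exposed to compound in DMSO for 24 h at 37 °C, 5% CO2. Luminescence read 10 min after adding luciferase reagent at ambient temperature.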
SMN2 splice enh: SMN2 splice variant enhancement; HEK293 SMN2-luciferase splicing reporter, luminescence, 30-36 h; Potency, µM (titrated, usually from 46.1 µM), most hits filed as activators; 2.8% of 210,000 active; AID 1458; also: nearly all actives have a fitted effect of over 55% in size
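HEK293 cells carry an SMN2 minigene-luciferase reporter in which exon 7 inclusion puts luciferase in frame. Cells were seeded at 2000 cells/well, attached for 10-12 hours, then exposed to compounds for 30-36 hours at 37C before ONE-Glo luminescence.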
FLuc counter: inhibits or activates purified firefly luciferase, miR-21 counter-screen; P08659; 6.9% of 360,000 active; AID 588342; purified FLuc, Km substrates, luminescence inhibition; Potency, µM (top dose mostly 57.5 µM), usual class: inhibitors; also: nearly all actives have a fitted effect of over 55% in size
Target sequence (P08659 whole entry, looked up): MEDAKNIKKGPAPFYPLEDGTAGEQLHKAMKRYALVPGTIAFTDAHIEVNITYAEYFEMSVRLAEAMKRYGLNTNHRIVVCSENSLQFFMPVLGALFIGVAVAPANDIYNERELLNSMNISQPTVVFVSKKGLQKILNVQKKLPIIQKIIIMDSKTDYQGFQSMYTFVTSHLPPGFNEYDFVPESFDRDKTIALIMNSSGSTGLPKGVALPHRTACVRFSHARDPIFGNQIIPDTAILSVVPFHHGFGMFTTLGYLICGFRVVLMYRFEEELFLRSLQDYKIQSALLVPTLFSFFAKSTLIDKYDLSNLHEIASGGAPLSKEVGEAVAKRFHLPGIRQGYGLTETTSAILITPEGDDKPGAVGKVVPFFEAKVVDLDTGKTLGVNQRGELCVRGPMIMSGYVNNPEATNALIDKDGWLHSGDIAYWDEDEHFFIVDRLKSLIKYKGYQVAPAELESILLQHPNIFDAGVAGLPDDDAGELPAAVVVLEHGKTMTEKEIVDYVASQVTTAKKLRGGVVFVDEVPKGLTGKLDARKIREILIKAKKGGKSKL
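Purified P. pyralis luciferase, 10 nM final, with Km-level 10 uM D-luciferin and 10 uM ATP in 50 mM Tris acetate pH 7.5, 10 mM Mg acetate, 0.01% Tween-20, 0.05% BSA; 6-point qHTS titration about 60 µM downward; luminescence read.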
Luc counter: Kinase-Glo luciferase inhibition (counter-screen); 0.28% of 200,000 active; Q27757; Kinase-Glo luciferase, ATP luminescence, 8 min; Potency, µM (doses to about 38.3 µM), actives largely listed as inhibitors; also: nearly all actives have a fitted effect of over 60% in size
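Inhibition of Kinase-Glo luciferase light generation was assessed at 10 uM ATP in pH 7.2 imidazole buffer, with luminescence measured after eight minutes at ambient temperature.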
ELG1 genotox: inducers of genotoxicity in HEK293T ELG1-luciferase cells | HEK293T ELG1-luciferase reporter, luminescence, 16 h | Potency, µM (series often up to 46 µM), usual class: activators | 1.3% of 330,000 active | AID 504466; also: nearly all actives have a fitted effect of over 60% in size
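HEK293T cells expressing luciferase-tagged ELG1 were treated with compound or DMSO for 16 hr at 37°C. Luciferase activity was then read after 30 min with ONE-Glo at room temperature; rising signal flags genetic stress.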
NPC1 prom act: activators of NPC1 promoter; Huh7 NPC1 promoter luciferase reporter, 24 h; Potency, µM (doses to about 9.22 µM), hits mostly activators; 2.4% of 320,000 active; also: nearly all actives have a fitted effect of over 60% in size
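Stably transfected Huh7 (NPC1 promoter→luciferase), 1500 cells/well in Opti-MEM + 10% FBS, 2 h settle, then compound 24 h at 37 °C. Luminescence after 10 min with Amplite reagent.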
Large screens that a line does not name were inactive. An excerpt weighted towards active compounds, which were near 7.3% of everything screened. Calls follow the shape of the dose curve; as a rule, active = well fitted curve in the direction sought with a large enough effect; inconclusive = small, poorly fitted or top-dose-only effect, or another doubt; inactive = no such curve, though single readings can be large; an effect the other way counts as inactive or inconclusive.

O=C(COc1ccc(Br)cc1)Nc1cccc2cccnc12	none (no result: Rab9 prom act, SMN2 splice enh, Luc counter, ELG1 genotox, NPC1 prom act)
CN(C(=O)C1CCCO1)c1nnc(-c2ccccn2)s1 (configuration not stated)	FLuc counter 15.1µM, ELG1 genotox inconclusive
COc1cccc(NC(=O)COC(=O)c2ccccc2F)c1	FLuc counter 12µM
CCOC(=O)Cc1ccc(NC(=O)N2CCOc3ccc(C)cc32)cc1	none (no result: Rab9 prom act, SMN2 splice enh, Luc counter, ELG1 genotox, NPC1 prom act)
O=C1CCC(=O)N1c1ccc(-c2nc3sc4c(c3c(=O)o2)CCC4)cc1	FLuc counter 21.3µM (no result: SMN2 splice enh, Luc counter)
Cc1cc(NC(=O)C(C)Oc2ccc(Cl)cc2Cl)no1 (configuration not stated)	FLuc counter 23.9µM (no result: SMN2 splice enh, Luc counter)
COc1cc(OC)cc(C(=O)Nc2ccc3nc4n(c(=O)c3c2)CCCC4)c1	Rab9 prom act inconclusive, FLuc counter inconclusive, ELG1 genotox inconclusive, NPC1 prom act 2.8µM (no result: SMN2 splice enh, Luc counter)
N#C/C(=C/c1ccc(N2CCCCC2)o1)C(=O)Nc1ccc2ccccc2c1	FLuc counter 3.38µM
Cc1cccc(OCC(=O)Nc2ccc(Cl)c(-c3nc4ncccc4o3)c2)c1C	none (no result: Rab9 prom act, Luc counter, ELG1 genotox, NPC1 prom act)
CCOC(=O)c1cc(-c2cc(OC)c(OC)c(OC)c2)nc2c1c(=O)[nH]c(=O)n2Cc1ccccc1	SMN2 splice enh inconclusive, ELG1 genotox 8.2µM
CC(=O)Nc1ccc2nc(C)n(Cc3ccc(Cl)cc3)c(=O)c2c1	SMN2 splice enh 12.6µM, ELG1 genotox inconclusive, NPC1 prom act inconclusive
CCOc1ccc(Oc2nc(NCC(C)C)nc(NC(C)(C)C)n2)nn1	SMN2 splice enh inconclusive (no result: Rab9 prom act, Luc counter, ELG1 genotox, NPC1 prom act)
CCOC(=O)OCC	none (no result: Rab9 prom act, FLuc counter, Luc counter, ELG1 genotox, NPC1 prom act)
CCC1=C(c2ccc(C)cc2)S(=O)(=O)N=C1N1CCC(C(=O)Nc2ccccc2C(=O)OC)CC1	none (no result: Rab9 prom act, SMN2 splice enh, Luc counter, ELG1 genotox, NPC1 prom act)
CCc1ccccc1NC(=O)Cn1c(=O)n(CCCCCC(=O)NCc2ccc(C)cc2)c(=O)c2sccc21	none (no result: Rab9 prom act, Luc counter, ELG1 genotox, NPC1 prom act)
CC(=O)Nc1ccc(N=Cc2ccc(OCc3ccccc3)cc2)cc1	SMN2 splice enh inconclusive, FLuc counter 24µM, ELG1 genotox inconclusive
O=C(Nc1ccc(Cl)cn1)c1cccc(F)c1	Rab9 prom act inconclusive, SMN2 splice enh 15.8µM, FLuc counter 10.7µM, ELG1 genotox inconclusive, NPC1 prom act inconclusive
Fc1ccccc1-c1nc(-c2ccncc2)no1	Rab9 prom act 1.8µM, FLuc counter 8.5µM, ELG1 genotox inconclusive, NPC1 prom act 1.8µM (no result: SMN2 splice enh, Luc counter)
COC(=O)c1ccc2c(=O)n(CCc3ccc(S(N)(=O)=O)cc3)c(SCC(=O)C(C)(C)C)nc2c1	none (no result: Rab9 prom act, SMN2 splice enh, Luc counter, ELG1 genotox, NPC1 prom act)
COc1cc(C2CC(=O)Oc3ccc(O)cc32)cc(OC)c1OC (configuration not stated)	none (no result: Rab9 prom act, SMN2 splice enh, FLuc counter, ELG1 genotox, NPC1 prom act)
COc1ccc(N/C=C\C(=O)c2ccc3c(c2)OCO3)cc1	Rab9 prom act 3.5µM, SMN2 splice enh inconclusive, FLuc counter 0.27µM, Luc counter inconclusive, ELG1 genotox inconclusive, NPC1 prom act 1.8µM
COc1ccc(C2=NN(c3ccccc3)C(c3cn(CCC(=O)O)nc3-c3ccccc3)C2)cc1 (configuration not stated)	FLuc counter 4.3µM
Cc1ccc2c(c1)N(C(=O)N1CCC(C(=O)NCCc3ccc(Cl)cc3)CC1)CC(C)O2 (configuration not stated)	none (no result: Rab9 prom act, SMN2 splice enh, Luc counter, ELG1 genotox, NPC1 prom act)
O=C(c1cc(-c2ccccc2)nc2ccccc12)N1CCN(C2CCS(=O)(=O)C2)CC1 (configuration not stated)	FLuc counter 27µM (no result: SMN2 splice enh, Luc counter)
NC(=O)c1ccccc1-c1nc(-c2ccccc2)no1	Rab9 prom act inconclusive, FLuc counter 24µM, ELG1 genotox inconclusive, NPC1 prom act inconclusive
CS(=O)(=O)C1=NSC2=NC(=O)/C(=C\c3ccc(OC(=O)c4ccco4)cc3)C(=N)N21	FLuc counter 24µM (no result: SMN2 splice enh, Luc counter)
CCOC(=O)c1ccccc1NS(=O)(=O)c1c(-c2ccc(C)cc2)csc1C(=O)OC	none (no result: Rab9 prom act, SMN2 splice enh, Luc counter, ELG1 genotox, NPC1 prom act)
Cc1ccc(NC2=C([N+](=O)[O-])CS(=O)(=O)C2)cc1	FLuc counter 13µM
CCOC(=O)N1CCN(C(=O)c2ccc(OC)cc2)CC1	none (no result: SMN2 splice enh)
CCOc1ccccc1N(C)C(=O)Cn1nc(Cc2ccncc2)c2ccccc2c1=O	none (no result: Rab9 prom act, Luc counter, ELG1 genotox, NPC1 prom act)
